Source: PubChem
CYP2C9 act = activators of human CYP2C9 | P11712 | activation factor at 5 µM | recombinant CYP2C9, luciferin-H conversion, luminescence; hits give high values; factor 1 = untreated enzyme, 0 = blocked | actives 1.4% (n = 96,000);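 active means activation factor of 2 or more for CYP2C9 at a 5 µM dose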
CYP2C19 activ = activators of human cytochrome P450 2C19; P33261; recombinant CYP2C19, luciferin-H EGE luminescence; hits give high values; 0 = fully inhibited enzyme, 1 = untreated enzyme; activation factor at 5 µM; 96,000 tested, under 10 active; AID 1025;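 active means activation factor of at least 2 at 5 µM in the primary screen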
Target sequence (P33261 whole entry, looked up): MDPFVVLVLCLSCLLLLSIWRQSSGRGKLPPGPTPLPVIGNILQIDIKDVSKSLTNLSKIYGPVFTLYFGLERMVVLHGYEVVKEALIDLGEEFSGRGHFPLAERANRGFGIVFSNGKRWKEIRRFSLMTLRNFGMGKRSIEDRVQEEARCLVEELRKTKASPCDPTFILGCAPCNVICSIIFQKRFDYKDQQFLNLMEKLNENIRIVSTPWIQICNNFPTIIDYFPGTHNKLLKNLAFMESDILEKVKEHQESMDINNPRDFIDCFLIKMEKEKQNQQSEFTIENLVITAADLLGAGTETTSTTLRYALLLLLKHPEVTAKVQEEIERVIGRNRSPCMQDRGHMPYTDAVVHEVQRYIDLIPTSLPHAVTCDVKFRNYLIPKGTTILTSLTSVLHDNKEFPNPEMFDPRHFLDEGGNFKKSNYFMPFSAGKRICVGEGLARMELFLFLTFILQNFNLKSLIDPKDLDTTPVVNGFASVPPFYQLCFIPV
CYP2C19 inh = human CYP2C19 inhibition; P33261; CYP2C19 Supersomes, luciferin-H EGE luminescence, 30 min; inhibition, % at 5 µM; actives 21% (n = 96,000);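 active means CYP2C19 inhibition above a set limit at 5 µM in the primary screen, cut at about 50% in these data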
EphB4 antag = blocks human EphB4 binding to ephrin-B2 | EphB4 LBD / TNYL-RAW-Alexa532 peptide, fluorescence polarization | actives 0.15% (n = 97,000) | P54760 | inhibition, % at 7 µM;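 active means inhibition above the screen-wide mean inhibition plus 3 SD, cut at about 15% in these data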
CYP2C9 inh = human CYP2C9 inhibition; P11712; actives 20% (n = 96,000); CYP2C9 Supersomes, luciferin-H conversion, luminescence; inhibition, % at 5 µM;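 active means blocking of liver enzyme CYP2C9 beyond about 50% at 5 µM, limit read from the data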
A number is an active result; - = inactive; . = not tested or not shown. Compounds with a hit are over-represented: about 27% of the library has one in this group of screens.

SMILES	CYP2C9 act	CYP2C19 activ	CYP2C19 inh	EphB4 antag	CYP2C9 inh
COc1cc(OC)cc(-c2nc3nc(C)c(CCC(=O)O)c(C)n3n2)c1	-	-	-	-	-
c1ccc(-n2nnnc2-c2cnc(-c3ccncc3)nc2-c2cccs2)cc1	.	.	.	-	.
CCS(=O)(=O)n1nc(-c2ccccc2)nc1SC	-	-	56	-	-
O=C(CN1CCN(c2ccccc2)CC1)Nc1nccs1	-	-	70	-	90
COc1ccc(-c2nc(NC(=O)C3CCN(c4nc5ccccc5o4)CC3)sc2C)cc1	-	-	-	-	51
COc1ccc(CCNc2oc(Cc3ccccc3)nc2C#N)cc1OC	-	-	74.9	-	50.3
O=C(COC(=O)c1ccncc1)Nc1cc(Cl)c(Cl)cc1Cl	-	-	97.5	-	88.2
O=C(COc1ncnc2c(Cl)cc(Cl)cc12)NCCC1=CCCCC1	-	-	-	-	-
COc1cccc(-c2ccc(=O)n(CC(=O)Nc3cc4c(cc3NC(C)=O)OCCO4)n2)c1	-	-	68.8	-	-
CCOc1ccccc1N(CC(=O)N1CCOCC1)S(=O)(=O)c1ccccc1	-	-	-	-	76
COCCNC(=O)CN(Cc1ccc(Cl)cc1)S(C)(=O)=O	-	-	-	-	-
CC(C)C(=O)Nc1nnc(CSCc2ccccc2F)s1	-	-	69.9	-	-
CCOC(=O)c1nnn(-c2ccccc2)c1C	.	.	.	-	.
CSc1nnc(-c2ccccc2)n1C	.	.	.	-	.
CN(C)c1nc(NCc2ccccc2)nc(N/N=C/c2ccc(Cl)cc2Cl)n1	-	-	-	-	-
CC(=O)N1CCN(C(=S)c2ccc(-c3ccc(Cl)cc3)o2)CC1	-	-	-	-	-
O=C(NCCCN1CCOCC1)c1ccco1	-	-	-	-	-
c1ccc(-c2cc3c(N4CCOCC4)ncnc3s2)cc1	-	-	79	.	-
O=C(CCC(=O)CCN1CCCCC1)CCN1CCCCC1	-	-	-	.	-
COc1ccc(CC(=O)NCc2ccccc2Cl)cc1S(=O)(=O)N1CCOCC1	.	.	.	-	.
O=[N+]([O-])c1ccc(Sc2ccccc2Cl)nc1	-	-	62	-	-
Cc1cc(NC(=O)CSc2nc3c([nH]c4ccccc43)c(=O)n2-c2cccc(C(F)(F)F)c2)no1	.	.	.	-	.
COc1cccc(CN(CC2CCCO2)S(=O)(=O)c2ccc(S(=O)(=O)NCC3CCCO3)cc2)c1OC (stereo unspecified)	-	-	-	-	-
COc1cccc(O[C@@H]2O[C@@H]3COC(C)(C)O[C@H]3[C@H](O)[C@H]2NC(C)=O)c1	.	.	.	-	.
Cc1c(NC2=NC3(CCCCC3)Cc3ccccc32)c(=O)n(C)n1-c1ccccc1	.	.	.	-	.
SMILES	CYP2C9 act	CYP2C19 activ	CYP2C19 inh	EphB4 antag	CYP2C9 inh
CC1(C)CC(=O)C2=C(C1)OC(N)=C(C#N)C2c1cccc(OC(=O)c2ccco2)c1 (stereo unspecified)	-	-	-	-	75.9
O=C(CC1CCCCC1)NC1CCCC1	-	-	-	-	-
CSc1ccc2nnc(-c3cccc(F)c3)n2n1	-	-	-	-	-
CCOc1ccc(-c2cc(CCCC(=O)NCCc3ccc(OC)c(OC)c3OC)no2)cc1	-	-	-	-	66
Cc1cc(C)nc(NS(=O)(=O)c2ccc(NC(=O)CCN3C(=O)c4ccccc4C3=O)cc2)n1	-	-	-	.	-
CCOC(=O)CNC(=O)COc1ccc(Cl)cc1Br	-	-	-	-	-
CCN1C(=O)NC2=C(C(=O)c3ccccc32)C1c1ccccc1F (stereo unspecified)	-	-	-	-	-
COc1ccc2c(=O)c(C(=O)NCCc3ccc(OC)c(OC)c3)c[nH]c2c1	-	-	-	-	53.5
COc1ccc(N2C(=O)CCC2(C#N)c2ccc(OC)cc2)cc1 (stereo unspecified)	-	-	66	-	-
CCC(Oc1ccccc1)C(=O)Nc1ccc(S(=O)(=O)Nc2cnc3ccccc3n2)cc1 (stereo unspecified)	-	-	-	-	-
C/C(CC(=O)Nc1ccccc1-c1ccccc1)=N\NC(=O)COc1ccc(C)cc1Br	-	-	-	-	-
CCOc1ccc(S(=O)(=O)N(C)c2ccc(OCC(=O)Nc3ccc4[nH]c(=O)[nH]c4c3)cc2)cc1	-	-	-	.	78
COC(=O)CCC(=O)N1CCc2cc(S(=O)(=O)N3CCN(c4ccccc4Cl)CC3)ccc21	-	-	-	-	59
Clc1c(-c2nnc3n2CCC3)sc2ccccc12	3	-	-	.	-
COc1cccc(OC)c1C(=O)N1CCN(Cc2ccc3c(c2)OCO3)CC1	-	-	56.7	-	60.8
COc1ccc(OC)c2c1sc(=NC(=O)C(C)C)n2C	-	-	70.6	-	70.7
